PubChem BioAssay (NCATS)
“And” between values parts separate entries of the source, which are not always exact repeats. Equal entries are not always repeated. Records with an inconclusive call do not appear. Some compounds were tested as several samples or in several runs, with calls that do not always agree. The source made the active and inactive calls. Unless noted, the call rests on the fitted dose curve; in most records, active means well fitted curve in the direction sought with a large enough effect; inconclusive means small, poorly fitted or top-dose-only effect, or another doubt; inactive means no such curve, though single readings can be large; an effect the other way counts as inactive or inconclusive.

Assays:
[1] = qHTS assay for measurement of the activity of small molecule inhibitors on Zika virus induced Caspase-3 activity in human iPSC derived neural progenitor cells (hNPCs) (AID 1224857); further: % of control where 0% means no effect; nearly all actives have a fitted effect of over 65% in size
Procedure, shortened: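 Zika virus (2 FFU/cell) infection of human iPSC-derived NPCs, 6 h, following 1 h compound preincubation. Read-out: Caspase-Glo 3/7 luminescence.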

[2] = qHTS assay for measurement of the activity of small molecule inhibitors on Zika virus induced Caspase-3 activity in human astrocytoma cells (AID 1224859);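 further: plate controls were ZIKV-infected untreated cells for no effect and uninfected cells for full effect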
Procedure, shortened: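 Caspase activation in ZIKV-infected SNB-19 cells (2 FFU/cell, 6 h) measured by Caspase-Glo 3/7 luminescence after 30 min RT; compound pre-incubated 1 h; normalised to uninfected and infected controls.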

[3] = qHTS assay to identify small molecule inhibitors of chordoma cells - UCH-1 (AID 1259355); further: on the % scale 0 is the no-effect control and ±100 the full control effect; nearly all actives have a fitted effect of over 55% in size
Procedure, shortened: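 Luminescent ATP read-out (CellTiter-Glo, 30min at room temperature) measured viability of UCH-1 cells exposed for 48hr to test drugs at 15 concentrations, co-dosed with a five-agent combination of auranofin, camptothecin, doxorubicin, rubitecan and topotecan.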

[4] = qHTS assay to identify small molecule inhibitors of chordoma cells - UCH-2 (AID 1259356); further: series mostly up to about 46 µM; on the % scale 0 is the no-effect control and ±100 the full control effect
[5] = P-glycoprotein substrates identified in KB-8-5-11 adenocarcinoma cell line, qHTS therapeutic library screen (AID 1346987); further: nearly all actives have a fitted effect of over 65% in size; further: potency means the concentration at half of the fitted maximal effect
Procedure, shortened: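 P-gp-mediated resistance screen: KB-8-5-11 cells treated 72 h with compounds in dose-response. CellTiter-Glo viability.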

[6] = Natriuretic polypeptide receptor (hNpr1) antagonism - Pilot counterscreen GloSensor control cell line (AID 1347045; calls by dose curve; further: series mostly up to about 38 µM; on the % scale 0 is the no-effect control and ±100 the full control effect)
Procedure, shortened: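 This counterscreen uses HEK293 cells expressing the GIP/pGS-40F cGMP biosensor. Compound-treated cells are challenged with 50 uM sodium nitroprusside, and the luciferase signal is compared before and after stimulation.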

[7] = target: Atrial natriuretic peptide receptor 1 (Homo sapiens) (UniProt P16066); assay: Natriuretic polypeptide receptor (hNpr1) antagonism - Pilot screen (AID 1347049; calls by dose curve;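 further: agonist-evoked cGMP luminescence read 20 min after hNppA addition; series mostly up to about 58 µM; on the % scale 0 is the no-effect control and ±100 the full control effect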)
Procedure, shortened: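 HEK293 cells co-expressing hNpr1 and the GloSensor pGS-40F cGMP luciferase sensor were preloaded with 2% GloSensor reagent for 2 h. Compounds were added for 30 min at room temperature, then cells were stimulated with 0.1 nM hNppA for 20 min before luminescence readout.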

[8] = target: Atrial natriuretic peptide receptor 2 (Homo sapiens) (UniProt P20594); assay: Natriuretic polypeptide receptor (hNpr2) antagonism - Pilot subtype selectivity assay (AID 1347050; calls by dose curve; further: on the % scale 0 is the no-effect control and ±100 the full control effect)
Procedure, shortened: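 cGMP-sensor HEK293/hNpr2 cells; 2% GloSensor reagent 2 h RT; compounds 30 min; baseline luminescence read; 1 nM hNppC agonist 20 min RT; final luminescence read by CCD camera. Antagonism = reduced post-agonist signal.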

[9] = NS1 protein of Zika virus - qHTS assay to identify small molecule inhibitors in human HEK 293 cells (AID 1347053);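 further: series mostly up to about 46 µM; plate controls were infected untreated cells for no effect and uninfected cells for full effect; nearly all actives have a fitted effect of over 55% in size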
Procedure, shortened: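 Following 20 h seeding, HEK 293 cells took compound, then 1 h later ZIKV MR766 (MOI = 0.5). Incubation ran 24 h at 37 C before TR-FRET detection of NS1; a drop in signal indicates inhibition.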

[10] = target: T1, Tyrosine-protein phosphatase non-receptor type substrate 1 (Homo sapiens) + Leukocyte surface antigen CD47 (Homo sapiens) (UniProt P78324+Q08722); assay: CD47-SIRPalpha protein protein interaction - LANCE assay qHTS validation (AID 1347057; active means well fitted curve in the direction sought with a large enough effect in the signal ratio, with a control signal flat, not every such curve was filed as active; the % refers to the signal ratio; further: series mostly up to about 38 µM; 0% is about no effect)
Procedure, shortened: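 First, His-tagged CD47 and Eu-labelled anti-His antibody met the compound for 30 min; next, site-specifically biotinylated SIRPalpha was added for 30 min; finally streptavidin-APC was added before reading the TR-FRET ratio.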

[11] = target: T1, Tyrosine-protein phosphatase non-receptor type substrate 1 (Homo sapiens) + Leukocyte surface antigen CD47 (Homo sapiens); assay: CD47-SIRPalpha protein protein interaction - HTRF assay qHTS validation (AID 1347058; active means well fitted curve in the direction sought with a large enough effect in the signal ratio, not every such curve was filed as active; the % refers to the signal ratio;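 further: recombinant soluble extracellular CD47 with His tag and biotinylated SIRPalpha domains; series mostly up to about 38 µM; 0% is about no effect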)
Procedure, shortened: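 TR-FRET read (Ch1/Ch2 ratio) of soluble extracellular CD47 and Avi-biotinylated SIRPalpha domains in PBS pH 7.4 with 0.05% IGEPAL; 7-point compound titration. Sequential 30 min room-temperature steps; non-biotinylated SIRPalpha as control inhibitor.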

[12] = Identifying Small Molecule Inhibitors of Pancreatic Cancer Stem Cells (SN12C, Adherent) (AID 1259358);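 further: cell survival measured after 48 h of compound exposure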
Procedure, shortened: (§1)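 After a 4 h attachment period, compounds were pinned into wells and cultures held 48 h under standard incubator conditions. Viability was then measured as CellTiter-Glo luminescence following 10 min at room temperature.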

[13] = Identifying Small Molecule Inhibitors of Pancreatic Cancer Stem Cells (SN12C, Spheroid) (AID 1259360);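 further: 100% = DMSO-treated cells and 0% = wells without cells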
Procedure, shortened: (§2)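 Pre-formed 14-day tumor spheroids or adherent cells dosed and incubated 48 h, 37C, 5% CO2. Viability assessed by CellTiter-Glo.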

[14] = Identifying Small Molecule Inhibitors of Pancreatic Cancer Stem Cells (A278, Adherent) (AID 1259361);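 further: viability read after 48 h compound exposure; 100% = DMSO-treated cells and 0% = cell-free media-only wells; nearly all actives have a fitted effect of over 35% in size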
Procedure, shortened: as §1

[15] = Identifying Small Molecule Inhibitors of Pancreatic Cancer Stem Cells (Panc1, Adherent) (AID 1259362); conditions: Potency: viability;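 further: compound exposure lasted 48 h before the viability read; plate controls were DMSO-treated cells for no effect and cell-free media wells for full effect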
Procedure, shortened: as §2

T1 sequence (P78324 whole entry, looked up): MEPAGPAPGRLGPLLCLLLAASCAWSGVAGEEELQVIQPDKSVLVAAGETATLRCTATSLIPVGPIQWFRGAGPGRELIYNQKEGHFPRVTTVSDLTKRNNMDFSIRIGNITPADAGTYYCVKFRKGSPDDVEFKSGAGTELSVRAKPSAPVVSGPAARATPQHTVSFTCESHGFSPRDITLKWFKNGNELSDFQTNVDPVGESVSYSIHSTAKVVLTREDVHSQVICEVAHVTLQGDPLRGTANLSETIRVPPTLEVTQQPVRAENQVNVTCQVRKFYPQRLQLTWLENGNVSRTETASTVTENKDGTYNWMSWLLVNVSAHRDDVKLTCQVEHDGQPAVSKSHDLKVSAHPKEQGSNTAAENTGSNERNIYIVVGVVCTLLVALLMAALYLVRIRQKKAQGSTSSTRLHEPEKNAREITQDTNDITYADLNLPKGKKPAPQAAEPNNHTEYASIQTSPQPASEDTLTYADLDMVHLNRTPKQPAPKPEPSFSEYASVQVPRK
T1 sequence (Q08722 whole entry, looked up): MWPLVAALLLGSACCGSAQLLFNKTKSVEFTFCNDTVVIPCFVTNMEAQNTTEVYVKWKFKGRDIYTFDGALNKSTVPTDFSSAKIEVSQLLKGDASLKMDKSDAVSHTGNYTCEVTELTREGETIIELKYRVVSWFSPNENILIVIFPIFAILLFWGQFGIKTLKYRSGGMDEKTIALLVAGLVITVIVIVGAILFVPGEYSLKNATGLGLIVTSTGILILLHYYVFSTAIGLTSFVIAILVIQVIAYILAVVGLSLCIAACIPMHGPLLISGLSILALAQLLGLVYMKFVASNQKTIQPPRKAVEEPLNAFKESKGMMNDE
Sequence of Atrial natriuretic peptide receptor 2 (Homo sapiens) (P20594 whole entry, looked up): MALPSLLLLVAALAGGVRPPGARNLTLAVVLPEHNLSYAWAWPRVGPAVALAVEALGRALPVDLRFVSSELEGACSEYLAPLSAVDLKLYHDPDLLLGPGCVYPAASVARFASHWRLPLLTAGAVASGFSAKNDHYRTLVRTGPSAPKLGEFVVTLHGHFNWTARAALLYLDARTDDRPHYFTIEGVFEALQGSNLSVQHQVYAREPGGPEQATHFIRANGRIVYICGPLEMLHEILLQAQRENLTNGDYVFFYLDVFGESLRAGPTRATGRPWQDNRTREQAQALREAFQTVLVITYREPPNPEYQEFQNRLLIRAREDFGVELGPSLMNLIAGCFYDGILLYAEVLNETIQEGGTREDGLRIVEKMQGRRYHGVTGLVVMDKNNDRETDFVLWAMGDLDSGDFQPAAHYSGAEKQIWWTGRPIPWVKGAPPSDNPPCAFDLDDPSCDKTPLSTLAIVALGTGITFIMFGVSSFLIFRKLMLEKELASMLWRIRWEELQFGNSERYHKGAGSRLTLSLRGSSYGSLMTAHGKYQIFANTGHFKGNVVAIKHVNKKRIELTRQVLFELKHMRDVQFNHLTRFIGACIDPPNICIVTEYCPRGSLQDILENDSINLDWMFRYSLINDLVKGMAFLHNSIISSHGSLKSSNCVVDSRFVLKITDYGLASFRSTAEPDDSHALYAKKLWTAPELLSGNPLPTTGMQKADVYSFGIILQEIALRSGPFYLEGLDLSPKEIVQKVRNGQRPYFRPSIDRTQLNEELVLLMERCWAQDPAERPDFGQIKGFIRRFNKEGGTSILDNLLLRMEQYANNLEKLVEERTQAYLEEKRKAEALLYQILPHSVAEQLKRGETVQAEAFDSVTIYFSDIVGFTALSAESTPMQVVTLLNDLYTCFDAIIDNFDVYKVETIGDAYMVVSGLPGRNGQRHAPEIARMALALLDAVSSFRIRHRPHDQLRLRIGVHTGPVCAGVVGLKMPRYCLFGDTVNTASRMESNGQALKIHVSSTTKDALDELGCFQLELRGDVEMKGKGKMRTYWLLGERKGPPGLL
Sequence of Atrial natriuretic peptide receptor 1 (Homo sapiens) (P16066 whole entry, looked up): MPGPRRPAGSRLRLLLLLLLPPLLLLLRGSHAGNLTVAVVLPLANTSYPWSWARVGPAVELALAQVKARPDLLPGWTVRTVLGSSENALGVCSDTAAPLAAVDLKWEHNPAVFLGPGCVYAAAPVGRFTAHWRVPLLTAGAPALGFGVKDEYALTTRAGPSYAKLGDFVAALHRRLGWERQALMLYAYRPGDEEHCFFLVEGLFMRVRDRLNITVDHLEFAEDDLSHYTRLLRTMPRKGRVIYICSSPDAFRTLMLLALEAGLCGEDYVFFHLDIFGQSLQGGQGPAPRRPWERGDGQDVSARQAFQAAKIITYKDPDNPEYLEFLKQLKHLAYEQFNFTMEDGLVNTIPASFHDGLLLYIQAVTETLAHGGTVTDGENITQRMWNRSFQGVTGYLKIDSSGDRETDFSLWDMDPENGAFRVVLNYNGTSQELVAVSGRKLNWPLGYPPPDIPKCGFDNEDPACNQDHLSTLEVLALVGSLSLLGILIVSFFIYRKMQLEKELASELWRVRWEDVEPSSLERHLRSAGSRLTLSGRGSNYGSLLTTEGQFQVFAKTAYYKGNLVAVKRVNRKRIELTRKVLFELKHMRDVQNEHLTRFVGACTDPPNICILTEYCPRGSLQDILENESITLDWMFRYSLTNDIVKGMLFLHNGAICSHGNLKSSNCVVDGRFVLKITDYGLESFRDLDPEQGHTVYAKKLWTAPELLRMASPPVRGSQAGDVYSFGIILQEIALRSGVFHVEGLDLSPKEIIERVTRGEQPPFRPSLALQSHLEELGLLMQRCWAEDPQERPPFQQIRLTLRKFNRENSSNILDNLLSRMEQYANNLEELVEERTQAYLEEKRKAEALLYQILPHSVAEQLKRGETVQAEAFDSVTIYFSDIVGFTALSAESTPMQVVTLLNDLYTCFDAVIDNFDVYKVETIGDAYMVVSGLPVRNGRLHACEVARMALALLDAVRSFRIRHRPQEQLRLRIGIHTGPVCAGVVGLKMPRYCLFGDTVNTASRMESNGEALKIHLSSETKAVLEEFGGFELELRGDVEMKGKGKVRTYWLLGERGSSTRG

COc1ccc2cc1Oc1ccc(cc1)C[C@H]1c3c(cc4c(c3Oc3cc5c(cc3OC)CCN(C)[C@@H]5C2)OCO4)CCN1C
inactive: outcome [1] | outcome [2] | activity, negative = inhibition [3] -13.6% [at 1.88 µM] | outcome [4]
active: Potency [5] 20.6 µM

CCN(CC)CCNC(=O)c1c(C)[nH]c(/C=C2\C(=O)Nc3ccc(F)cc32)c1C
inactive: outcome [1] | outcome [2] | Potency [3]

NCCNCCNCCN
inactive: outcome [1] | outcome [2] | Potency [3] | outcome [4] | Potency [5]

O=C(O)c1ccccc1-c1ccc(C(F)(F)F)cc1
inactive: outcome [1] | outcome [2] | Potency [3] | outcome [4] | Potency [5]

CC(C)(C)C(=O)NCCCC(=O)O
inactive: outcome [1] | outcome [2] | Potency [3] | outcome [4] | Potency [5]

CCN(CC)CCNC(=O)c1cc(Cl)c(N)cc1OC
inactive: outcome [1] | outcome [2] | Potency [3] | outcome [4] | Potency [5] | outcome [6] | outcome [7] | Potency [8] | Potency [9] | outcome [10] | outcome [11]

OC[C@H]1O[C@@H](O[C@@H]2[C@@H](CO)O[C@](O)(CO)[C@H]2O)[C@H](O)[C@@H](O)[C@H]1O
inactive: outcome [1] | outcome [2] | Potency [3] | outcome [4] | Potency [5]

Oc1cn2c(n1)Nc1ccc(Cl)c(Cl)c1C2
active: Potency [5] 18.4 nM and 20.6 nM
inactive: outcome [1] | outcome [2] | Potency [3] | outcome [4] | outcome [12] | outcome [13] | IC50 (viability decrease) [14] | Potency [15]

NC(=O)c1ncn([C@@H]2O[C@H](CO)[C@@H](O)[C@H]2O)c1N
inactive: outcome [1] | outcome [2] | Potency [3] | outcome [4] | outcome [12] | IC50 (viability decrease) [14] | Potency [5] | Potency [9]

C[C@H]1O[C@H](O[C@H]2[C@H](O)[C@@H](O)[C@@H](O[C@H]3[C@H](O)[C@@H](O)[C@H](O)O[C@@H]3CO)O[C@@H]2CO)[C@H](O)[C@@H](O)[C@@H]1N[C@H]1C=C(CO)[C@@H](O)[C@H](O)[C@H]1O
inactive: outcome [1] | outcome [2] | Potency [3] | outcome [4] | Potency [5]

O=S(=O)(O)c1cc(I)c(O)c2ncccc12
inactive: outcome [1] | outcome [2] | Potency [3] | outcome [4] | Potency [5]

COc1ccc2cc1Oc1cc3c(cc1OC)CC[N+](C)(C)[C@H]3Cc1ccc(cc1)Oc1c(OC)c(OC)cc3c1[C@@H](C2)[N+](C)(C)CC3
inactive: outcome [1] | outcome [2] | Potency [3] | outcome [4] | Potency [5]

CN(C)CCCO[C@@H]1[C@H]2OC(C)(C)O[C@H]2O[C@@H]1C(O)CO (stereo not given in full)
inactive: outcome [1] | outcome [2] | activity, negative = inhibition [3] -7.27% [at 1.88 µM] | outcome [4] | Potency [5]

Cc1cc(C(C#N)c2ccc(Cl)cc2)c(Cl)cc1NC(=O)c1cc(I)cc(I)c1O (stereo not given)
16.4 µM (active) and inactive: Potency [5]
inactive: outcome [1] | outcome [2] | Potency [3] | outcome [4]

Cc1cc(N)c2ccccc2[n+]1CCCCCCCCCC[n+]1c(C)cc(N)c2ccccc21
inactive: outcome [1] | outcome [2] | Potency [3] | outcome [4] | Potency [5] | outcome [6] | outcome [7] | Potency [8] | outcome [10]
